From PubChem BioAssay
Active and inactive are the calls of the source.

Legend:
[1] = small molecules captured by biotinylated probe aFSTL3 – biochemical, small-molecule microarray, fluorescence 635/667, stem cell growth factor project, primary screen (AID 1064); conditions: higher = more signal;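 also: measures binding of the biotinylated anti-FSTL3 antibody to printed compounds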
[2] = binders from COS7 lysate, DM2A8 probe, primary screen, torsin A project, cell lysate, small-molecule microarray, fluorescence 635/667 (AID 1065); conditions: higher = more signal, COS7 lysate expressing mutant human TOR1A
[3] = small molecules captured by biotinylated probe aFGF2 – biochemical, small-molecule microarray, fluorescence 635/667, stem cell growth factor project, primary screen (AID 1067); conditions: higher = more signal;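 also: measures binding of biotinylated aFGF2 protein to printed compounds on slides; z-score merges feature fluorescence and signal-to-noise across triplicate slides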
[4] = small molecules captured by biotinylated probe aFGF10 – biochemical, small-molecule microarray, fluorescence 635/667, stem cell growth factor project, primary screen (AID 1071); conditions: higher = more signal;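 also: score merges 667 nm spot intensity and signal to noise from triplicate slides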
[5] = target: Neurogenic locus notch homolog protein 2 (Homo sapiens) (UniProt Q04721); experiment: small molecules binding Notch2 protein – biochemical, small-molecule microarray, 635 nm fluorescence, stem cell growth factors, primary screen (AID 1073); conditions: higher = more signal
Chain of Neurogenic locus notch homolog protein 2 (Homo sapiens) (Q04721 whole entry, looked up, canonical isoform): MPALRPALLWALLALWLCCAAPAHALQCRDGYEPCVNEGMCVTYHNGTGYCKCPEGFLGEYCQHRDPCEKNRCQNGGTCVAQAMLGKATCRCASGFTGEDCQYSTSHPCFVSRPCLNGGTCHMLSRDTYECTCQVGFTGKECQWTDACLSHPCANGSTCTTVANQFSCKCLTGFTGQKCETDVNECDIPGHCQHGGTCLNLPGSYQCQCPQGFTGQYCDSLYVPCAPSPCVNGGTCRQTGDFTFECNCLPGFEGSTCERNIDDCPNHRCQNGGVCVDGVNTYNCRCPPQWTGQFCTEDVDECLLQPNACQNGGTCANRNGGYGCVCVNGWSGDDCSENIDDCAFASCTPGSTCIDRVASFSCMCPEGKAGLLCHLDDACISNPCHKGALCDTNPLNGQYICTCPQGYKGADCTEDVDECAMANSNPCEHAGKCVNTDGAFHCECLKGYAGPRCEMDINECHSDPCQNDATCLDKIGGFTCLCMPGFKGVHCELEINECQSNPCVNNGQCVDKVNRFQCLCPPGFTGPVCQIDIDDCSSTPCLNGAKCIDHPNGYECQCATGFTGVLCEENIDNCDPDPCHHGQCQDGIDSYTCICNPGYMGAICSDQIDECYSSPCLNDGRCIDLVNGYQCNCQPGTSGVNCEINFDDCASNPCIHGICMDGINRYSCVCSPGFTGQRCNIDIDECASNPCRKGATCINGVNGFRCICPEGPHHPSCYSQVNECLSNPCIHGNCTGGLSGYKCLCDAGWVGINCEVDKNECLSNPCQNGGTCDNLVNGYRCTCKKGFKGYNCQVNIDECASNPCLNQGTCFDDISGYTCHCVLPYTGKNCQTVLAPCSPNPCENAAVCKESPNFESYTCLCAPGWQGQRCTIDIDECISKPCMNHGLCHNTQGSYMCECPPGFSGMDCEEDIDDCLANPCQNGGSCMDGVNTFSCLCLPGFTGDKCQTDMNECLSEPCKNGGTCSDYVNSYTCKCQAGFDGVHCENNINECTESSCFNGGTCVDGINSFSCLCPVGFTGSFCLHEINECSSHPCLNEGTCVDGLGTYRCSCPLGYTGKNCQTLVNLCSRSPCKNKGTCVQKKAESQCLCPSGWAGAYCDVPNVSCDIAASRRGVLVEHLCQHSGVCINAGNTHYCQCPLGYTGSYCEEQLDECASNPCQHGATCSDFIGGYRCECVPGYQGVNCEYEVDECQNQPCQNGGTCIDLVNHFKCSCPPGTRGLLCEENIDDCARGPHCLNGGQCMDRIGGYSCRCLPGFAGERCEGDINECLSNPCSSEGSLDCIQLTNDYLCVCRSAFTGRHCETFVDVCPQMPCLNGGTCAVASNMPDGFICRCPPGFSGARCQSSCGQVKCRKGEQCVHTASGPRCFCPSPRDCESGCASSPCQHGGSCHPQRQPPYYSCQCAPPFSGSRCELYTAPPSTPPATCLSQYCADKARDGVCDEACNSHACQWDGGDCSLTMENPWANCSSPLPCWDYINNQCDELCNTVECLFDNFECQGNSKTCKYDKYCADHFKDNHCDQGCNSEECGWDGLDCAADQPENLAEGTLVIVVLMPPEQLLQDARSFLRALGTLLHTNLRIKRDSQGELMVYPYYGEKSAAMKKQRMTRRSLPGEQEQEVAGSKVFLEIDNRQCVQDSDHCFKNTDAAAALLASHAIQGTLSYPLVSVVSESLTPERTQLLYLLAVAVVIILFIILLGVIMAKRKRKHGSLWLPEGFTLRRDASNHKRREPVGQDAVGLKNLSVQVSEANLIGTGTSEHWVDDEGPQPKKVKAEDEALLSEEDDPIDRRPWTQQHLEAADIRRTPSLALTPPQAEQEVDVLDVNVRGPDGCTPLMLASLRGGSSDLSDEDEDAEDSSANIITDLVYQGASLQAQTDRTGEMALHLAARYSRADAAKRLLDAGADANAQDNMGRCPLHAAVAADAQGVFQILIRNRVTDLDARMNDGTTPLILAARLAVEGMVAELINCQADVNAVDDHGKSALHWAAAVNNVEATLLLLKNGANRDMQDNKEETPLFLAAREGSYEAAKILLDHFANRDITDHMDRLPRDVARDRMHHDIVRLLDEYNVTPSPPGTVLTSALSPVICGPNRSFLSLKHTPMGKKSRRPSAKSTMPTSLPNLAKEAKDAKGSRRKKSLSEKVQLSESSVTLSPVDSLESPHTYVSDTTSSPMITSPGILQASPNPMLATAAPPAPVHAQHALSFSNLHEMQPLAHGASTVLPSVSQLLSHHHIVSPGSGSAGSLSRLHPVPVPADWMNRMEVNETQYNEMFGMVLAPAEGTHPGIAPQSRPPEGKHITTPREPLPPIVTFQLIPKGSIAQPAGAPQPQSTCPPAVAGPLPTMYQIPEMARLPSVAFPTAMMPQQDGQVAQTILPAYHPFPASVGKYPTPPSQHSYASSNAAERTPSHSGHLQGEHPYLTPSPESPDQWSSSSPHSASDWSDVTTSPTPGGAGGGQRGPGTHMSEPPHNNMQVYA

[6] = target: Pro-neuregulin-1, membrane-bound isoform (Homo sapiens) (UniProt Q02297); experiment: small molecules binding neuregulin-1 protein – biochemical, small-molecule microarray, fluorescence 635/667, psychiatric disease protein project, primary screen (AID 1075); conditions: NRG1 binding, 635 nm fluorescence, higher = more signal;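 also: score combines 667 nm spot fluorescence with signal to noise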
Chain of Pro-neuregulin-1, membrane-bound isoform (Homo sapiens) (Q02297 whole entry, looked up, the tested form may be a part, canonical isoform): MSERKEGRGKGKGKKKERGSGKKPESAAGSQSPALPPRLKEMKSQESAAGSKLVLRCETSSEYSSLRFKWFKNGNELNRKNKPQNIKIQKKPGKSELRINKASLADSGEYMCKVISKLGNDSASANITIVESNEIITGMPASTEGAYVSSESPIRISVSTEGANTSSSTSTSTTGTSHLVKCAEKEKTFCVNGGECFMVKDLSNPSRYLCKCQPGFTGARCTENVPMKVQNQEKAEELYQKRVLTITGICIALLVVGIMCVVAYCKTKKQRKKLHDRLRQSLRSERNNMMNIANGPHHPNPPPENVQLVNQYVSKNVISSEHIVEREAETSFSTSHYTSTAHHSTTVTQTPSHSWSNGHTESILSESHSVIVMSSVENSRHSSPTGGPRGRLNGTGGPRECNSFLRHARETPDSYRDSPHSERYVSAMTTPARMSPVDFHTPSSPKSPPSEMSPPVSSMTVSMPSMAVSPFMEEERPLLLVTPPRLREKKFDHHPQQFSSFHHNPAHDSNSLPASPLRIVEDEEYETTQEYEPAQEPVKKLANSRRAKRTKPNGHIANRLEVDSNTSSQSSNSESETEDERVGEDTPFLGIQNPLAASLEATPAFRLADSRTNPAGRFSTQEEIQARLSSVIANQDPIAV

[7] = test system: Neuregulin-1 EGF-like domain; experiment: small molecules binding NRG1 EGF domain – biochemical, small-molecule microarray, 635 nm fluorescence, primary screen (AID 1081); conditions: higher = more signal;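 also: binding of the protein to compounds printed on small-molecule microarray slides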
[8] = FRG1 expression reporter modulators in myotubes – cell-based, C2C12 myotubes, firefly/Renilla luciferase, luminescence, FRG1 inhibition for FSHD, primary screen (AID 1084); conditions: FRG1 promoter luciferase, higher = more signal, called active from +8 up or from −8 down
[9] = small molecules captured by biotinylated probe aFST – biochemical, small-molecule microarray, fluorescence 635/667, stem cell growth factor project, primary screen (AID 1086); conditions: higher = more signal;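 also: score merges 667 nm fluorescence with signal-to-noise of each printed compound spot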
[10] = binders of probe aHhip on microarray, primary screen, stem cell growth factor project, biochemical, small-molecule microarray, fluorescence 635/667 (AID 1087); conditions: higher = more signal;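 also: score merges spot fluorescence at 667nm with spot signal to noise ratio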

Row | Structure (SMILES) | composite z-score [1] | composite z-score [2] | composite z-score [3] | composite z-score [4] | composite z-score [5] | composite z-score [6] | composite z-score [7] | z-score [8] | composite z-score [9] | composite z-score [10]
1 | COCCOC(=O)N1C(=O)[C@@]2(c3cc(C#CC4(O)CCCCCC4)ccc31)[C@H](C(=O)Nc1nc3ccccc3s1)[C@H]1C(=O)O[C@H](c3ccccc3)[C@H](c3ccccc3)N1[C@@H]2c1ccc(O)cc1 | -0.304 | 0.442 | -0.0202 | 0.539 | 1.24 | 1.46 | 1.2 | 0.21 (inactive) | 1.47 | 0.107
2 | CCOC(=O)C[C@H]1[C@H](OC(=O)c2ccc(C(=O)c3ccccc3)cc2)[C@@H](NC(=O)c2ccc3ccccc3n2)c2cc(OCCCO)ccc2N1C(=O)Cc1ccc(OC)cc1 | -0.379 | 0.123 | -0.0807 | 0.289 | 0.599 | 0.252 | -0.261 | 0.673 (inactive) | 0.121 | 0.0501
3 | CCC#CCN(Cc1ccccc1Br)[C@H](/C=C/C1CC1)[C@@H](O)Cc1ccccc1 | 0.689 | 0.131 | -0.17 | -0.548 | -1.46 | -0.285 | -0.33 | -1.96 (inactive) | -0.17 | -0.169
4 | CO[C@H]1O[C@H](CO)[C@@H](OC(=O)Nc2ccc3c(c2)OCO3)[C@H](OC(=O)Nc2ccc3c(c2)OCO3)[C@@H]1OC(=O)Nc1ccc2c(c1)OCO2 | -0.202 | 0.584 | 0.256 | 1.21 | 1.26 | 1.78 | 1.2 | 2.2 (inactive) | 0.338 | 0.0818
5 | C[C@@H]1NC(=O)[C@@H](Cc2ccccc2)NC(=O)[C@@]23C(=O)N[C@@H](Cc4ccccc4)C2[C@H](C)[C@@]2(C)O[C@H]2C3/C=C/C/C=C\CNC1=O (stereo not given in full) | -0.285 | 1.13 | -0.149 | -0.211 | -0.787 | -0.235 | 0.305 | -0.323 (inactive) | -0.263 | -0.249
6 | C#CCN(Cc1ccccc1Br)[C@H](/C=C/c1ccccc1)[C@@H](O)Cc1ccccc1 | 1.6 | -0.145 | -0.164 | -0.738 | -1.09 | -0.316 | -0.289 | -2.05 (inactive) | -0.722 | 0.0373
7 | C[N+](C)(C)CCCC[C@@H]1NC(=O)[C@@H]2C[C@H](C(=O)NCCCCCCN)[C@H](c3cccc(OCCO)c3)N2C1=O | 2.69 | 2.09 | 0.239 | 0.494 | 0.731 | 2.31 | 1.38 | -0.155 (inactive) | 2.1 | 1.05
8 | O=C1C2C=CC(C(O)c3cccc(O)c3)N(Nc3ccc([N+](=O)[O-])cc3)C2C(=O)N1c1ccccc1 (stereo not given) | -0.171 | 0.325 | -0.0133 | 0.765 | 0.719 | 0.0076 | 0.63 | 0.125 (inactive) | 0.441 | -0.136
9 | NCCCCCCNC(=O)[C@@H]1C[C@@H]2C(=O)N[C@@H](CCCCN)C(=O)N2[C@@H]1c1ccc(O)cc1 | 0.208 | 0.301 | -0.0313 | 0.469 | 0.147 | 2.01 | 1.25 | 0.598 (inactive) | 0.077 | -0.149
10 | CC(C)[Si](C#C[Si](C(C)C)(C(C)C)C(C)C)(O[C@H](c1ccccc1)c1cn(Cc2ccccc2)nn1)C(C)C | -0.353 | 0.213 | -0.1 | 0.311 | 0.615 | -0.16 | 0.928 | 0.133 (inactive) | 0.276 | 0.0808
11 | CN(C)C(=O)[C@]1(Cc2ccccc2CN=[N+]=[N-])N=C(c2ccc(OCCCO)cc2)O[C@@H]1c1ccccc1 | 0.168 | -0.242 | 0.0577 | 0.863 | 0.666 | 1.62 | 0.96 | -3.49 (inactive) | 0.694 | -0.0618
12 | CC(C)N1CC=CC23O[C@@H]4C=CCCOC(=O)C4[C@H]2C(=O)N(CCCO)[C@@H]3C1=O (stereo not given in full) | -0.339 | -0.0962 | -0.12 | -0.458 | -0.693 | -0.491 | 0.059 | -0.395 (inactive) | 0.002 | 0.0505
13 | [N-]=[N+]=Nc1ccccc1C[C@]1(C(=O)N2CCOCC2)COC(c2ccc(OCCCO)cc2)=N1 | -0.0495 | 0.713 | -0.0442 | 0.261 | 1.35 | 1.38 | 1.19 | 1.71 (inactive) | 1.28 | -0.0617
14 | CC(C)c1ccc(NN2C(C(O)c3ccc(C#N)cc3)C=CC3C(=O)N(c4ccccc4)C(=O)C32)cc1 (stereo not given) | 0.546 | 0.0853 | 0.105 | 1.15 | 1.72 | 1.87 | 1 | -2.97 (inactive) | 1.8 | -0.0704
15 | O=C(NCc1ccc(F)cc1)[C@H]1C[C@H]2C(=O)NCC(=O)N2[C@H]1c1ccc(O)cc1 | 0.505 | 0.6 | -0.0224 | -0.162 | -0.336 | 0.964 | 1.3 | -0.428 (inactive) | 0.101 | 0.12
16 | CCCCC(CC)C(O)C1C=CC2C(=O)N(c3ccccc3)C(=O)C2N1Nc1ccccc1F (stereo not given) | 0.0758 | 0.39 | 0.151 | 0.972 | 1.54 | -0.144 | 1.21 | 0.39 (inactive) | 0.727 | -0.123
